The molecules below were run on E18 rat cortical neuron-glia co-culture (assay: myelination (MBP fiber length per Olig2+ nucleus), % of 1 µM DAPT response (DMSO = 0) (% of DAPT); higher = more myelination, active = 50 or more). Details: 5 µM; treatment time: 8 days (DIV5-DIV13).
How it was run: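 Rat cortical co-cultures from E18 tissue were dissociated with papain and plated at 20,000 cells/well on 96-well plates coated with poly-d-lysine/laminin. From DIV5 to DIV13, library compounds were added at 1 or 5 µM in myelination medium. After fixation in 4 % paraformaldehyde, cultures were immunostained for MBP and Olig2 and counterstained with DAPI, and four 10X fields were analysed in each of duplicate wells. The myelination value is the length of continuous straight MBP fibers per Olig2+ nucleus, normalised so that 0.1 % DMSO is 0 and a 1 µM positive control is 100.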

SMILES	myelination
CS(=O)(=O)Nc1ccc(Cc2noc(-c3ccc4[nH]cc(CCN)c4c3)n2)cc1	-17.8 (inactive)
CCCN1C[C@H](CSC)C[C@@H]2c3cccc4[nH]cc(c34)C[C@H]21 [Pergolide]	-24.9 (inactive)
C[N+]1(CCC(C(N)=O)(c2ccccc2)c2ccccc2)CCCCC1 [Fenpiverinium]	191
C[C@]12CC[C@H]3[C@@H](CCC4=CC(=O)CC[C@@]43C)[C@@H]1CC[C@@H]2O [Testosterone]	-15.4 (inactive)
CN1CCN(C(=O)O[C@H]2c3nccnc3C(=O)N2c2ccc(Cl)cn2)CC1 [Eszopiclone]	15.5 (inactive)
C=C1C[C@@H]2[C@H](CC[C@]3(C)C(=O)CC[C@@H]23)[C@@]2(C)C=CC(=O)C=C12 [Exemestane]	-11.8 (inactive)
C[C@]12CC[C@H]3[C@@H](CCC4=CC(=O)CC[C@@H]43)[C@@H]1CC[C@@H]2O [Nandrolone]	-16.8 (inactive)
CCC1(c2ccc(N)cc2)CCC(=O)NC1=O (stereo not drawn) [Aminoglutethimide]	-5.16 (inactive)
O=C(O)C(Cl)Cl [Dichloroacetic Acid]	-7.43 (inactive)
C=CCN1CC[C@]23c4c5ccc(O)c4O[C@H]2C(=O)CC[C@@]3(O)[C@H]1C5 [Naloxone]	3.29 (inactive)
CC(O)(CS(=O)(=O)c1ccc(F)cc1)C(=O)Nc1ccc(C#N)c(C(F)(F)F)c1 (stereo not drawn) [Bicalutamide]	-2.06 (inactive)
O=C1Nc2ccc(Cl)cc2C(c2ccccc2Cl)=NC1O (stereo not drawn) [Lorazepam]	15 (inactive)
COc1cc(N)c(Cl)cc1C(=O)NC1CN2CCC1CC2 (stereo not drawn) [Zacopride]	-0.361 (inactive)
CN1[C@@H]2CC[C@H]1C[C@@H](OC(=O)[C@H](CO)c1ccccc1)C2 [Hyoscyamine]	-12.5 (inactive)
CCCCC/C=C\C/C=C\C/C=C\C/C=C\CCCC(=O)Nc1ccc(O)cc1	-30.5 (inactive)
COc1ccc2[nH]cc(C3=CCNCC3)c2c1	-24.2 (inactive)
c1ccc(Cn2ccnc2)cc1 [1-Benzylimidazole]	-0.886 (inactive)
Oc1ccc2c3c1O[C@H]1c4[nH]c5ccccc5c4C[C@@]4(O)[C@@H](C2)N(CC2CC2)CC[C@]314 [Naltrindole]	-19 (inactive)

From the supplement of paper PMC4840960
